Source: PubChem
Sampled rows, rich in hits. Any-hit rate of the full collection: about 1.3%.
PME-1 primary: PME-1 inhibitors via competitive probe labeling, primary screen, biochemical, fluorescence polarization, FP-Rh probe, HTS; Protein phosphatase methylesterase 1 (Homo sapiens), Q9Y570; recombinant PME-1; inhibition, % at 5.9 µM; 320,000 tested, 0.53% active;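 active means inhibition above the campaign mean of all compounds plus 3 SD, cut at about 26% in these data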;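 further: competitive labeling of PME-1 active site by serine hydrolase directed probe; 0% = PME-1 with DMSO and 100% = wells lacking PME-1 enzyme; inhibitors block probe labeling so polarization falls and inhibition rises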
LYPLA2 counter: LYPLA2 inhibitors, primary screen, counter-screen for PME1 inhibitor project, biochemical, fluorescence polarization, FP-Rh probe ABPP. inhibition, % at 5.9 µM. recombinant LYPLA2. Acyl-protein thioesterase 2 (Homo sapiens), O95372. AID 2177, 2009. 320,000 tested, 0.38% active;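 active means inhibition above the screen-wide mean plus 3 SD, limit set per campaign, cut at about 26% in these data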;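 further: 0% = LYPLA2 with DMSO and 100% = wells lacking LYPLA2 enzyme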
Target sequence (O95372 whole entry, looked up): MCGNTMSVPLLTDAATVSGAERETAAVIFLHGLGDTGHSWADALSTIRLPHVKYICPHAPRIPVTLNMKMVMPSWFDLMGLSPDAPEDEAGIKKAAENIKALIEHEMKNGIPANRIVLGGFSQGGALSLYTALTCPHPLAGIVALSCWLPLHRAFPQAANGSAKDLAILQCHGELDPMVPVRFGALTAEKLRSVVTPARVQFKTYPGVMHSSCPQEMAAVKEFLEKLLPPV
PREPL inh: PREPL enzyme inhibitors, primary screen, biochemical, fluorescence polarization; recombinant PREPL, fluorescence polarization activity-based probe; 320,000 tested, 0.68% active; AID 2751, 2010; inhibition, % at 5.96 µM; in the data active means inhibition above about 43%;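 further: 0% = enzyme with DMSO and 100% = wells lacking enzyme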
LYPLA1 counter: LYPLA1 inhibitors, primary screen, counter-screen for PME1 inhibitor project, biochemical, fluorescence polarization, FP-Rh probe ABPP; recombinant LYPLA1; 320,000 tested, 0.16% active; inhibition, % at 5.9 µM;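 active means inhibition above the mean of all tested compounds plus 3 SD, set per campaign, cut at about 14% in these data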;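 further: inhibitors block serine hydrolase probe labeling of LYPLA1 so polarization falls; 0% = enzyme with DMSO and 100% = wells lacking LYPLA1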
Target sequence (O75608 whole entry, looked up): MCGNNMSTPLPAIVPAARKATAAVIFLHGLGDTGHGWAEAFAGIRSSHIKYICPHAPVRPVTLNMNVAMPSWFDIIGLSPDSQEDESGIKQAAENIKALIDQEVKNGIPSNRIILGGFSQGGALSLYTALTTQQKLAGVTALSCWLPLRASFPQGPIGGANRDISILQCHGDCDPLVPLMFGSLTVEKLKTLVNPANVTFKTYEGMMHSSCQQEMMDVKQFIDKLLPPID
Fam108B counter: mouse Fam108B serine hydrolase inhibitors, primary screen, counter-screen for RBBP9 inhibitor project, biochemical, fluorescence polarization; inhibition, % at 9.51 µM; 300,000 tested, 0.33% active; AID 1947, 2009; recombinant Fam108B, FP-Rh probe fluorescence polarization;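 active means inhibition above the screen mean inhibition plus 3 SD, computed separately per campaign, cut at about 18% in these data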;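 further: inhibitors lower polarization as less probe binds the enzyme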
LYPLA2 conf: LYPLA2 inhibitors, retest, confirmation, counter-screen for PME1 inhibitor project, biochemical, fluorescence polarization, FP-Rh probe ABPP | inhibition, % at 5.9 µM | 1,100 tested, 72% active | shares compounds with LYPLA2 counter | recombinant LYPLA2 | AID 2232, 2010;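 active means mean inhibition across replicates above the hit cutoff set in the primary screen, cut at about 26% in these data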;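 further: blocked labeling of the enzyme by serine hydrolase FP-Rh probe lowers polarization; 0% = enzyme with DMSO and 100% = wells lacking LYPLA2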
LYPLA2 ABPP: LYPLA2 inhibitors in proteome, late-stage follow-up, gel-based competitive ABPP, fluorescence, assay provider. shares compounds with LYPLA2 counter. rhLYPLA2 in mouse brain proteome, gel ABPP FP-Rh. inhibition, % at 20 µM. 150 tested, 30% active;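 active means inhibition of LYPLA2 enzyme probe labeling above about 50%, limit read from the data; inactive means inhibition below that limit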;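 further: loss of FP-Rh probe labeling of the LYPLA2 gel band measured as band density; 0% = DMSO only control band and 100% = blank gel background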
Starred values were filed as active, the others as inactive; . = no result given.

SMILES | PME-1 primary | LYPLA2 counter | PREPL inh | LYPLA1 counter | Fam108B counter | LYPLA2 conf | others
Cc1cccc(NC(=O)c2cc(-c3cccnc3)nc3c(C)cccc23)n1 | -4 | 4 | -2 | 2 | 2 | .
CCN1CCN(C(=O)c2ccc3c(c2)S(=O)(=O)c2ccccc2C3=O)CC1 | 2 | 40* | -8 | 6 | 5 | 44*
Cc1ccc(C(=O)NCC(=O)OC(C)C(=O)Nc2ccc(N(C)C)cc2)cc1C (configuration not stated) | -2 | -5 | 4 | -1 | -3 | .
COc1cc2c3c(c1)C(C)=CC(C)(C)N3C(=O)C2=O | 10 | 1 | 2 | -2 | 2 | .
O=C(Cc1c(F)cccc1Cl)Nc1ccccc1-c1ccccc1 | 0 | -7 | 0 | -2 | 0 | .
O=C(c1ccc(Br)s1)N1CCN(C/C=C/c2ccccc2)CC1 | 2 | 36* | 13 | 10 | 1 | 34*
O=C(CNc1ccc(Br)cc1)Nc1ccc(S(=O)(=O)N2CCCC2)cc1 | 4 | 29* | -12 | -6 | . | 19
Cc1ccc(NC(=O)CN2C(=O)S/C(=C\c3cc(C)n(C)c3C)C2=O)cc1 | -11 | -18 | 1 | -11 | -9 | .
COc1cccc(N=Nc2c(=O)[nH]n3c(=O)cc(C)[nH]c23)c1 | 13 | -14 | 0 | 2 | 2 | .
CCc1ccc(C(=O)COC(=O)c2cc([N+](=O)[O-])ccc2NCCO)cc1 | 7 | 27* | 14 | -3 | -1 | 20
Cc1cc(/C=C2\SC(=O)N(CC(=O)Nc3ccccc3F)C2=O)c(C)n1C | -8 | 42* | 6 | -7 | -2 | 26*
CCC(=O)c1ccc(N2CCN(C(=O)c3ccc(F)cc3)CC2)c(F)c1 | 4 | 16 | -3 | 5 | -2 | .
CCOc1ccsc1C(=O)O | 4 | 2 | 24 | 2 | -3 | .
Cc1c(Br)c([N+](=O)[O-])nn1CC(=O)N1CCN(C23CC4CC(CC(C4)C2)C3)CC1 | 2 | 27* | 20 | 6 | 0 | -1
CN1CCN(Cc2cccc(Oc3ccccc3)c2)CC1 | 0 | -1 | 2 | -2 | 3 | .
O=[N+]([O-])c1ccc(OCCN2CCNCC2)cc1 | 5 | 29* | 3 | 5 | 2 | 26*
Cc1cc(Oc2cc(N)cc([N+](=O)[O-])c2)ccc1Cl | 11 | 42* | 28 | 5 | -1 | 39*
CCN=C1SC(C(=O)Nc2cccc(Br)c2)CC(=O)N1CC (configuration not stated) | -2 | 26* | 5 | 0 | 3 | 26*
COc1ccccc1CNS(=O)(=O)c1ccc2c(c1)N(C(C)=O)CCO2 | 6 | 3 | 6 | -1 | 5 | .
COc1ccc(OC)c(-c2cc(C(=O)Nc3c(C)nn(Cc4ccccc4Cl)c3C)no2)c1 | -5 | 40* | 5 | -2 | -9 | 29*
CC(C)c1ccc(NC(=O)c2ccc3c(c2)C(=O)N(Cc2cccnc2)C3=O)cc1 | 8 | 51* | 9 | -1 | -4 | 53* | LYPLA2 ABPP=26
O=c1nc(/C=C/c2cccn2-c2ccc([N+](=O)[O-])cc2)cc(C(F)(F)F)[nH]1 | 5 | 6 | 0 | -2 | 4 | .
Cc1occc1C(=O)N1CCCC(N2CCN(c3cccc(C(F)(F)F)c3)CC2)C1 (configuration not stated) | 0 | 28* | 9 | 0 | -3 | 28*
CCOc1cc(CN2CCC(n3nccc3NC(=O)C3CC3)CC2)ccc1O | -1 | 2 | 13 | 5 | 0 | .
COc1cccc(CCN2CCC(CNS(=O)(=O)c3cc(-c4cc(C)no4)ccc3OC)CC2)c1 | 3 | -1 | -12 | -2 | -5 | .
SMILES | PME-1 primary | LYPLA2 counter | PREPL inh | LYPLA1 counter | Fam108B counter | LYPLA2 conf | others
CC(C)c1ccc(N(C(=O)c2ccco2)C(C(=O)NC2CCCC2)c2ccncc2)cc1 (configuration not stated) | -1 | 0 | -3 | 0 | 1 | .
CSc1ccc(C(=O)C2CCCN(C(=O)c3cc4cc(F)ccc4[nH]3)C2)cc1 (configuration not stated) | -3 | 36* | -13 | 13 | -4 | 41*
C=C(C)COc1ccc(-c2nc(N)ncc2-c2ccc(Cl)cc2)c(O)c1 | -3 | 0 | 15 | -5 | -10 | .
CCN=c1scc(C)n1/N=C/c1ccc(O)c(O)c1O | -4 | -9 | 12 | -4 | 5 | .
Cc1cc(C)nc(N/N=C/C2=C(N3CCOCC3)C(=C\c3ccc(Cl)cc3)/CC2)n1 | 3 | -7 | 11 | -1 | 6 | .
COc1ccc(C(=O)Nc2ccc(N3CCN(C(=O)c4cccs4)CC3)cc2)cc1Br | 3 | 29* | 31 | 4 | 1 | 27*
CO/N=C/c1ccc(N2CCN(C(=O)c3ccc(F)cc3)CC2)c([N+](=O)[O-])c1 | 1 | 48* | 0 | 1 | -2 | 50*
COc1ccc(N2CCN(C(=O)c3ccc(S(=O)(=O)NCc4ccco4)cc3)CC2)cc1 | 0 | 32* | 14 | -4 | . | 38*
O=C(CN1C(=O)CSc2ccc(C(F)(F)F)cc21)Nc1ccccc1 | 4 | 37* | -1 | 1 | 0 | 37*
O=C1N=C(N2CCN(c3ccccc3)CC2)S/C1=C/c1cccs1 | 6 | 34* | 29 | 3 | -1 | 38*
Cc1cc(OC(=O)c2ccc(Cl)cc2Cl)c([N+](=O)[O-])c(=O)[nH]1 | -2 | -4 | -1 | -3 | -1 | .
O=C(Nc1ccon1)c1cccc(S(=O)(=O)N2CCCCC2)c1 | 5 | 4 | 2 | 1 | 2 | .
CCCCCn1c(SCC(=O)OCC)nc2cc(C(=O)NCc3ccco3)ccc2c1=O | 0 | 34* | 0 | -8 | 1 | -4
O=C1c2cccc3cccc(c23)C(=O)N1CC1CCN(CC(O)COc2ccc3ccccc3c2)CC1 (configuration not stated) | -5 | 47* | -22 | 3 | -7 | 38*
O=C(c1ccc(N2CCCC2=O)cc1)N1CCN(c2ccc(Cl)cc2)CC1 | 2 | 53* | 8 | 0 | -3 | 55* | LYPLA2 ABPP=40
